# Assay outcomes (PubChem BioAssay)
# The list is not random: actives were taken first. Their share in the collection is about 11%.
# PNC inhibitor: inhibitors of perinucleolar compartment assembly; activity change (PNC), negative = inhibition, % at 10 µM; PC3M PTB-GFP, PNC prevalence imaging, 16 h; active compounds read low; 140,000 compounds, 3.1% hits;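 active means readout at or below -70, meaning at least 70% loss of cells showing the perinucleolar compartment, a nuclear body marking cancer cells; inconclusive means readout between -30 and a set limit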;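 further: plate controls were DMSO wells for no effect and camptothecin positive control wells for full effect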
#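 Compounds are pinned in duplicate onto adhered PC3M cells stably expressing GFP-tagged PTB and incubated 16 h at 37 C. Cells are then fixed, nuclei stained with Hoechst, and PNC-positive cells counted.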
# IMPase cell inh: cell-permeable inhibitors of inositol monophosphatase (IMPase); CHO-M1 cells, IP1 accumulation, HTRF TR-FRET ratio; inhibition (IP1 accumulation), % at 46.1 µM; 120,000 tested, under 10 active; active means well fitted curve in the direction sought with a large enough effect in the signal ratio, not every such curve was filed as active; inconclusive means small, poorly fitted or top-dose-only effect, or a change in a side signal; inactive means no such curve, though single readings can be large or run the other way; the % refers to the signal ratio;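 further: cells stimulated with carbachol in lithium chloride buffer; plate controls were DMSO basal wells for no effect and reference inhibitor wells for full effect; higher means more IMPase inhibition seen as more IP1 and lower FRET ratio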
#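 Cellular IMPase inhibition is scored as a rise in cytosolic IP1, detected by competitive TR-FRET between d2-labelled IP1 and a europium anti-IP1 antibody. M1-expressing CHO cells were stimulated with carbachol for 30 min at 37C, with lithium (50 mM LiCl) present in the buffer.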
# ALDH1A1 block: inhibitors of human aldehyde dehydrogenase 1A1; 220,000 compounds, 7.3% hits; P00352; Purified ALDH1A1, NADH fluorescence, propionaldehyde substrate; Potency, µM (highest dose often 75.3 µM), for the others: at the highest dose activity, negative = inhibition, usual class: inhibitors;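 further: potency means the concentration at half of the fitted maximal effect; plate controls were no enzyme wells and a reference inhibitor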
# Target sequence (P00352 whole entry, looked up): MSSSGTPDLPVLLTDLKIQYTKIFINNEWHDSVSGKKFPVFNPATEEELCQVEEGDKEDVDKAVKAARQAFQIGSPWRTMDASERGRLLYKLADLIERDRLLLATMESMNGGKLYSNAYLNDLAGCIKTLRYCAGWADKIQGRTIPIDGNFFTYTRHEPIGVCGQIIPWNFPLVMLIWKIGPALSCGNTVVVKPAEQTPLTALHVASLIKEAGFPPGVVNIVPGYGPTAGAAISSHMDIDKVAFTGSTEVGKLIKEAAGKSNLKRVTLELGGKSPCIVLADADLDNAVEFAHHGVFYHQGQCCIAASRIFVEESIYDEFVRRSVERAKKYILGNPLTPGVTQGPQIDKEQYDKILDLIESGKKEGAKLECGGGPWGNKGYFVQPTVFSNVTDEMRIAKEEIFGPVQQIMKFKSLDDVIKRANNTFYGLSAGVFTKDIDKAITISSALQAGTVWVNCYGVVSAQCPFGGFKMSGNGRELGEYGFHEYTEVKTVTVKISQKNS
# HPGD inh: inhibitors of human 15-hydroxyprostaglandin dehydrogenase (HPGD); P15428; purified HPGD, NADH fluorescence kinetic, PGE2 substrate; Potency, µM, for the others: top-dose activity change, negative = inhibition, usual class: inhibitors; 150,000 compounds, 4.3% hits; AID 894; further: potency means the concentration at half of the fitted maximal effect
#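 20 nM HPGD preincubated 15 min at room temperature with compound in 50 mM Tris-HCl pH 8, 0.01% Tween 20. Started with 1 mM NAD+ and 30 uM prostaglandin E2; NADH fluorescence (360/450 nm) read 5 times over 30-s intervals, last minus first.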
# IMPase Li cell: cell-permeable IMPase inhibitors with lithium potentiation. Potency, µM (doses to about 59.4 µM), for inactives: at the top dose activity, negative = IMPase inhibition, most hits filed as inhibitors. 210,000 compounds, 0.35% hits. AID 1457. CHO-M1 cells, IP1 TR-FRET (IP-One), carbachol + lithium; active means well fitted inhibition curve with a large enough effect; inconclusive means small, poorly fitted or top-dose-only effect; inactive means no such curve, though single readings can be large or run the other way;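 further: IP1 builds up when IMPase is blocked and the TR-FRET signal falls; potency means the concentration at half of the fitted maximal effect; plate controls were basal vehicle for no effect and high inhibitor control for full effect; nearly all actives have a fitted effect of over 50% in size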
#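 CHO cells stably expressing M1 receptor (2000/well) were cultured 16–30 h, then exposed to compounds with a small lithium addition for 30 min at 37C. IP1 was measured by TR-FRET competition; AC50 from Hill fits.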
# * = called active by the depositor; i = inactive; ? = inconclusive; / = no result shown; [ ] = another dose, or the depositor's remark. Unless noted, the call rests on the fitted dose curve; in most records, active means well fitted inhibition curve with a large enough effect (not every such curve was filed as active); inconclusive means small, poorly fitted or top-dose-only effect, or another doubt; inactive means no such curve, though single readings can be large or run the other way. Unless noted, on the % scale 0 is the no-effect control and ±100 the full control effect.
SMILES,PNC inhibitor,IMPase cell inh,ALDH1A1 block,HPGD inh,IMPase Li cell
Cc1ncoc1C(=O)N1CCCC(C(=O)c2cccc(C(F)(F)F)c2)C1 (configuration not stated),/,/,-5%,/,17%
Cc1cccc(Nc2nc(N)nc(CN3CCN(Cc4ccc5c(c4)OCO5)CC3)n2)c1,36,7,14µM*,-7%,5%[38.3 µM]
O=C(O)CCn1[nH]c(=O)ccc1=O,-100*,-10,2%,-11%,-6%
Cc1ccc(-c2c(C(=O)N3CCOCC3)oc(=O)c3ccccc23)cc1,?,8,1.6µM*,-12%,11%[38.3 µM]
COc1ccccc1/C=N/NC(=O)c1ccc(N(C)S(=O)(=O)c2ccccc2)cc1,/,/,-7%,/,1%
COc1ccc(S(=O)(=O)CCC(=O)NCCc2ccc(C)cc2)cc1,24,7,25µM*,-11%,-2%[38.3 µM]
CN(C)/C=C1\C(=O)N(c2ccc([N+](=O)[O-])cc2)N=C1c1ccccc1,1,-11,25µM*,-13%,5%
COc1ccccc1/C=C(\C#N)c1nc(-c2cc3ccccc3oc2=O)cs1,/,-15,/,/,/
O=C(Nc1ccccc1N1CCCCC1)c1cccs1,23,5,-7%,-3%,33%[38.3 µM]
COc1ccc(Oc2ncc3nc(-c4ccccc4)c(=O)n(Cc4cccs4)c3n2)cc1,/,/,?,?,-4%
COc1ccc2c(c1)C(=O)[C@@H](OC(=O)N[C@H]1CCCc3ccccc31)[C@H](c1ccc(OC)c(Br)c1)O2,/,/,13µM*,-9%,3%
CN(C)S(=O)(=O)c1ccc(N2CCCC2)c(C(=O)N2CCN(c3ccc([N+](=O)[O-])cc3)CC2)c1,/,/,14µM*,/,2%
CCCc1cc(=O)[nH]c(SCc2ccc(Cl)cc2)n1,32,-6,1%,16µM*,32%[38.3 µM]
COc1cc(NS(=O)(=O)c2ccc(C)cc2)c2ncccc2c1,-100*,1,0%,?,13%
O=C(NCCSc1c[nH]c2ccccc12)c1ccco1,-5,-3,-2%,16µM*,1%
CCOc1ccc(S(=O)(=O)Nc2ccc(O)c(Sc3ncn[nH]3)c2)cc1,20,-1,-12%,-11%,3%
Cc1nc(SCC(=O)N2c3ccccc3Sc3ccccc32)n[nH]1,?,5,11%,-1%,7%[38.3 µM]
Cc1ccc(S(=O)(=O)N(CC(=O)O)c2cccc(Cl)c2)cc1,/,/,10%,-9%,/
O=C(NCCc1ccc(Cl)cc1)Nc1cccc(Cl)c1,72,9,-3%,-8%,-3%[38.3 µM]
Cc1cc(C)cc(C(=O)NCC(=O)OCC(=O)Nc2cccnc2Cl)c1,/,/,?,/,1%
N=c1c2c(-c3ccccc3)c(-c3ccccc3)n(Cc3ccco3)c2ncn1Cc1ccco1,19,22,-1%,-2%,27%[38.3 µM]
Cc1c(C(=O)NN)sc(-c2ccccc2)c1C#N,/,/,1.3µM*,/,-7%
Oc1cc2c(cc1O)C(c1ccccc1)CNCC2 (configuration not stated),/,/,?,?,23%
Cn1c(SCC(=O)Nc2ccccc2-c2ccccc2)nnc1-c1ccco1,?,13,8.9µM*,-18%,9%[38.3 µM]
N[C@H](CCCP(=O)(O)O)C(=O)O,/,3,-2%,-11%,8%
SMILES,PNC inhibitor,IMPase cell inh,ALDH1A1 block,HPGD inh,IMPase Li cell
C=CCOC(=O)C1=C(C)NC(SCC(=O)Nc2ccc(C)c(Cl)c2)=C(C#N)C1c1ccco1 (configuration not stated),26,0,?,?,-5%[38.3 µM]
CC1CCN(C(=S)c2ccc(N(C)C)cc2)CC1,/,/,13µM*,/,7%
N#Cc1nc(-c2cccs2)oc1N1CCOCC1,?,-14,?,?,11µM*
O=c1[nH]c2c(s1)C(c1ccc(O)cc1)C1C3CCC(C3)C1S2 (configuration not stated),?,-11,11µM*,?,37%[38.3 µM]
CC(=O)N=c1n(C)c2ccccc2n1CCOc1ccccc1,38,/,6%,-3%,-4%
CC(=O)c1c(C)nc2sc3c(=N)n(N)cnc3c2c1-c1ccc(Cl)cc1,10,/,-5%,-9%,17%
O=S(=O)(/C=C/c1ccccc1)Nc1ccc(N2CCOCC2)cc1,-2,8,?,-8%,44%[38.3 µM]
O=C(NCc1ccccc1)NC(O)C(Cl)(Cl)Cl (configuration not stated),/,/,6%,/,4%
CC1CCC2(CC1)NC(=S)N(c1ccccc1)N2 (configuration not stated),21,8,16µM*,-4%,-9%[38.3 µM]
N=C1/C(=C\c2ccc(SCc3ccco3)o2)C(=O)N=C2SC=NN12,67,9,7.9µM*,25µM*,2%[38.3 µM]
COc1ccc(CCNc2cc(N3CCN(C(=O)c4ccccc4F)CC3)ccc2[N+](=O)[O-])cc1OC,46,0,2.5µM*,-23%,-3%[38.3 µM]
CN(C)c1ccc(/C=N\NC(=O)c2csnn2)cc1,5,4,1µM*,-17%,7%[38.3 µM]
COC(=O)c1c(NC(=S)Nc2ccc(C(=O)N3CCOCC3)cc2)sc2c1CCC2,/,/,3.5µM*,/,?
COc1ccccc1-c1nccc(Nc2ccc(F)cc2)n1,/,/,-7%,/,-5%
CC(Oc1ccccc1F)C(=O)/C=C/N(C)C (configuration not stated),-13,7,19%,28µM*,-7%[38.3 µM]
O=C(CN1CCN(S(=O)(=O)c2ccc(Br)cc2)CC1)Nc1ccc2c(c1)OCCO2,62,10,25µM*,-10%,21%[38.3 µM]
COC(=O)NNC(=O)COc1ccc2ccccc2c1Br,-82*,/,-1%,16µM*,?
CCOc1ccc(S(=O)(=O)Nc2nc3ccc(OC)cc3s2)cc1,2,-1,5%,-23%,-8%[38.3 µM]
CC1(C)C/C(=N\NC(=S)Nc2ccccc2F)c2cc(O)ccc2O1,/,/,?,/,-3%
Cc1ccc2c(c1)C(=O)C(=O)N2CC(=O)Nc1ccc(N2CCOCC2)cc1,/,/,8.9µM*,/,-8%
COc1ccc(-n2c(SCC(=O)N3CCCCC3)nc(O)cc2=O)cc1,33,-6,22µM*,-7%,-4%[38.3 µM]
Cc1csc(NC(=O)c2cc3c(s2)CCCC3)n1,24,-7,?,/,/
O=S(=O)(c1cccs1)N1CN(Cc2ccc(Cl)cc2)c2nc3ccccc3nc21,22,1,-8%,-17%,10%[38.3 µM]
CCOc1cc(/C=C2\C(=O)N(Cc3ccco3)C(C)=C2C(=O)OC)ccc1O,/,/,16µM*,/,35%
